# Results: paper PMC7819943, “Rice protein-binding microarrays: a tool to detect cis-acting elements near promoter regions in rice”
# Whole data set: some 39,000 sequences, median “fluorescence intensity (a.u.)” near 4,300, cut for the highest 2% near 39,000. This is one part of a sample in which the highest values are shown more often than they occur.
# Molecular target: T1, OsSMF1 (Oryza sativa, UniProt Q6ZLB0 1-436)
# T1 sequence: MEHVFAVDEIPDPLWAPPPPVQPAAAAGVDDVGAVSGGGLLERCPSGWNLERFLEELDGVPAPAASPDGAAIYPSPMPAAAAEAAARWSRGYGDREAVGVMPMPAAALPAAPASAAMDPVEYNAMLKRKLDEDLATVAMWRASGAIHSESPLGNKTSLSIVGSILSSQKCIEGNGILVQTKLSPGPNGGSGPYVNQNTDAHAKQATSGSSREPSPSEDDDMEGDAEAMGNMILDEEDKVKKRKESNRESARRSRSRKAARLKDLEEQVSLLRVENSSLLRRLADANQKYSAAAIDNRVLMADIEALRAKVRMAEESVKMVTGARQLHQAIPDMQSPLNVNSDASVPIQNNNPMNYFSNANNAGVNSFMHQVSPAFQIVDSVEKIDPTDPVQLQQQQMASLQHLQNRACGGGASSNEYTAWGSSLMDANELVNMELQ
# Test: protein-binding microarray (RPBM); PBS, 2% BSA, 51.3 ng/ul salmon testes DNA, 50 uM zinc acetate, 200 nM TF, 25 C, 1 h; high values mean tight binding
# Conditions: protein: recombinant; tags: N-terminal polyhistidine and DsRed monomer fusion (pET32a); chain copies: 2; label: CyDye5-dUTP incorporated in the synthesized complementary strand; 3' TTTTT single-stranded linker to array surface; dsDNA, one strand shown
# Summary of the method: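 Transcription factors were made in E. coli BL21-CodonPlus as N-terminal fusions to a polyhistidine tag and DsRed, then purified on Ni–NTA. After primer extension with Cy5-dUTP and blocking with 2% BSA, a custom Agilent array was exposed for 1 h at 25 °C to 200 nM protein in PBS, 2% BSA, salmon testes DNA and 50 µM zinc acetate. Washed arrays were scanned on an Axon 4000B, and the binding signal is per-feature fluorescence intensity in arbitrary units.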
row,Sequence,binding signal
1,TTATTAGCAACCACCGTCACATATAAATTAATATGTGCCGCGGAGTCACCTAGTGCAG,3710 fluorescence intensity (a.u.)
2,TGTTCTAACAATAGCATTTCTTGCATTTAACTATGTTCCTCGGAGTCACCTAGTGCAG,52900 fluorescence intensity (a.u.)
3,CCTTCCCTAGGGGCGGAGCCACGTAGCTTGGGCCCCACACCGGAGTCACCTAGTGCAG,6430 fluorescence intensity (a.u.)
4,ATGCCATGCCAACGCACTATGCCTGGTATCCTTAGCCATCCGGAGTCACCTAGTGCAG,4060 fluorescence intensity (a.u.)
5,CAGAAACCAACCAACACAAGACACCGACCGACGCCGACCACGGAGTCACCTAGTGCAG,8450 fluorescence intensity (a.u.)
6,AGAGAATTATGGAGAGGGGAGGGGAGGGGCAGCAAAAGAGCGGAGTCACCTAGTGCAG,4210 fluorescence intensity (a.u.)
7,ACCTGTGGACTTGCACGGTAACGTAGCACAATCTTCAAAGCGGAGTCACCTAGTGCAG,3810 fluorescence intensity (a.u.)
8,ATGCATGACAGCACACCACACATTGACACCACTGAGGCAGCGGAGTCACCTAGTGCAG,3260 fluorescence intensity (a.u.)
9,TAAACTCTTTCTGTGAGTCAGCACAATAGCCCATCGTGCCCGGAGTCACCTAGTGCAG,18700 fluorescence intensity (a.u.)
10,TTGTAGAAGTTGAATTTGGTTTTACATATTTGTGGAGTGACGGAGTCACCTAGTGCAG,61600 fluorescence intensity (a.u.)
11,TATAGTGGCAACGCATGCTGACGTTACGGTGTACCGCCGTCGGAGTCACCTAGTGCAG,5900 fluorescence intensity (a.u.)
12,GCCTCTCCTCAAGCGGTGGAGAGCGCGGACGTGGACGTGCCGGAGTCACCTAGTGCAG,6520 fluorescence intensity (a.u.)
13,ATATCGACTACACACTGTTCTTGGCTACATCGATTGATTGCGGAGTCACCTAGTGCAG,4840 fluorescence intensity (a.u.)
14,GTTTGGGGTTTCTTTCCTGCCTCGTGAGCTGACGCCGGTGCGGAGTCACCTAGTGCAG,4080 fluorescence intensity (a.u.)
15,CTGAACCATCCGACTCACCACCGGTATTTCTCGGCCATCTCGGAGTCACCTAGTGCAG,3950 fluorescence intensity (a.u.)
16,GTGTTTTGACGCATGCATGCCGTTGGTCATCAGTTAATCACGGAGTCACCTAGTGCAG,3480 fluorescence intensity (a.u.)
17,ACCAAACATTACCTAATGCAATCGAACTATCGAAGACATGCGGAGTCACCTAGTGCAG,3700 fluorescence intensity (a.u.)
18,TTACAAACAACGCCTTGCATGATTGCATCATCGCCCTAAACGGAGTCACCTAGTGCAG,4300 fluorescence intensity (a.u.)
19,AATCGATTCGAAATCCACACCGCTACTACGGCTAATTACGCGGAGTCACCTAGTGCAG,3870 fluorescence intensity (a.u.)
20,TGCAGTATCTGCCGTTCGTATCGCTGCGTTGAATCTTCCACGGAGTCACCTAGTGCAG,47100 fluorescence intensity (a.u.)
21,GTGTTTATATAAGTGTTTGCATATGTACTATGTTTTAATACGGAGTCACCTAGTGCAG,3730 fluorescence intensity (a.u.)
22,ATATCCATATCAAATTAAGCCAGGTTTGTAATTAATAACTCGGAGTCACCTAGTGCAG,9630 fluorescence intensity (a.u.)

row,Sequence,binding signal
1,AGGGGCCACACCGACCCTCCACGTCATCGTCCACGTCACCCGGAGTCACCTAGTGCAG,40900 fluorescence intensity (a.u.)
2,ATGAACATATTTCAATCGTTCAGTACCTTCAAGCCACAGGCGGAGTCACCTAGTGCAG,39800 fluorescence intensity (a.u.)
3,GATTTCTTTCTGCCGTCATCTTCGAATATCCATGACTCGCCGGAGTCACCTAGTGCAG,3840 fluorescence intensity (a.u.)
4,TGGTGCTGGTCCTCAACATGCATGTGCTATGGCAAGATCCCGGAGTCACCTAGTGCAG,42800 fluorescence intensity (a.u.)
5,CGTCTCGCCGGAGCGTTGACGAGGACCTCTCTACTCTTCACGGAGTCACCTAGTGCAG,3680 fluorescence intensity (a.u.)
6,ATAGTTAGGTGACAATTGACAAGTGTCAAGTTGTGTATGACGGAGTCACCTAGTGCAG,3360 fluorescence intensity (a.u.)
7,ACACATGGAACTTGTGCCATATATCTGTAGGTGTGAAAATCGGAGTCACCTAGTGCAG,41300 fluorescence intensity (a.u.)
8,GGTGTGTGTATGTGTTTATATGGTGAGTGTACACACGTTGCGGAGTCACCTAGTGCAG,3150 fluorescence intensity (a.u.)
9,CTAGGTCAACACCGCCATGTCAGCGCCACGTCAGCGAAACCGGAGTCACCTAGTGCAG,28700 fluorescence intensity (a.u.)
10,CTCCACCACGAGTCACGAGTCACGACCACCTCTCCGGTCTCGGAGTCACCTAGTGCAG,4170 fluorescence intensity (a.u.)
11,TTAGCTTCACAGTTCACTGTAGCGTCTAGAAGAGGAACAGCGGAGTCACCTAGTGCAG,63300 fluorescence intensity (a.u.)
12,TGATTGTTTAACCAAAATATATGCAATTGACTAAGCAAAACGGAGTCACCTAGTGCAG,3220 fluorescence intensity (a.u.)
13,ATAAAATTGCCACATAAGCACCACGTCAATGCTATGTGGGCGGAGTCACCTAGTGCAG,29700 fluorescence intensity (a.u.)
14,GATTGGTAGTATTTAGTTGTGTATAATGTATTATTAGGTTCGGAGTCACCTAGTGCAG,3720 fluorescence intensity (a.u.)
15,CATCCTAACGGATTATTCTCTCAACCCCACGAACCATTCACGGAGTCACCTAGTGCAG,19200 fluorescence intensity (a.u.)
16,AAATTGAGTTGAAAATTTTCAAATCTCGACTTGAAAGTTTCGGAGTCACCTAGTGCAG,21800 fluorescence intensity (a.u.)
17,ACAAACTTCCAACTTTTCTATCACATCGTTCCAATTTCAACGGAGTCACCTAGTGCAG,22100 fluorescence intensity (a.u.)
18,TTTCTCTGAACGACCGGCCACGTTAAACTAAGGCCAAGTCCGGAGTCACCTAGTGCAG,65500 fluorescence intensity (a.u.)
19,CGGGCACTCTCGTCTCCGACGTGAAGGCCCGAGATCACTGCGGAGTCACCTAGTGCAG,60900 fluorescence intensity (a.u.)
20,TGTTTCTTTTCTTCAGACTAGTCACCTACGGTTTACTATTCGGAGTCACCTAGTGCAG,3720 fluorescence intensity (a.u.)
21,TTAAGGTGTGTTTAGTTCCACGTCAAAATTAGAAGTTTGACGGAGTCACCTAGTGCAG,7090 fluorescence intensity (a.u.)
